Source: PubChem BioAssay (Tox21)
Results filed as inconclusive are left out. Values without a mark were called inactive. Activity calls are given as the source filed them. The call rests on the fitted dose curve; in most records, active means well fitted cell-killing curve with a large enough effect in the repeat runs; inconclusive means weak or mixed curves, or effect the other way; inactive means flat fitted curve, though single readings scatter.

Assay: cAMP Responsive Elements (CRE) small molecule antagonists, cell-based qHTS assay: qHTS cell viability counter screen (AID 2060913); further: nearly all actives have a fitted effect of over 40% in size
Details: CRE-bla HEK293T viability, CellTiter-Glo luminescence, 5 h; series mostly up to 92.4 µM; viability change, negative = cytotoxic: at the top concentration
In short: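 CRE-bla HEK293T cells (2,000/well, 18 h) given compound plus NKH477 0.25 uM final for 3 h at 37C; viability counter-screen by CellTiter-Glo luminescence in same wells after 30 min.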
On the % scale 0 is the no-effect control and ±100 the full control effect.

Compound	viability change, negative = cytotoxic	Potency
Nc1c[n+](N2CCOCC2)no1	6.48% [at 42.5 µM]	
O=C(NCCc1c[nH]c2ccccc12)c1cccnc1	7.12% [at 42.5 µM]	
Nc1nc2ccc(OC(F)(F)F)cc2s1	5.25% [at 42.5 µM]	
S=C(S)NCCNC(=S)S	16.6%	
Oc1ccccc1C=NCc1ccccc1	8.94% [at 42.5 µM]	
CCCC(C)=O		inactive
C=C(C)C(=O)OCC1CCCO1 (stereo not given)	3.56%	
c1ccc2ccccc2c1		inactive
CCOC(=O)n1ccn(C)c1=S		inactive
CC1=C(C)C(=O)C(CCCCC#CCCCC#CCO)=C(C)C1=O	-6.88% [at 42.5 µM]	
O=CCCCC=O		inactive
CC(=O)CCc1ccccc1		inactive
Oc1ccc2c(c1)CCC2	-1.52%	
Cc1cc(C)cc([N+](=O)[O-])c1	5.85%	
CCCCCCCCCCCCN1CCOCC1	10.6%	
Cc1ccc(C(=O)c2cc(O)c(O)c([N+](=O)[O-])c2)cc1		inactive
CC(=O)Nc1ccc(C(=O)CCl)cc1		inactive
CCOC(=O)c1ccc(OCCN2C[C@H](O)[C@@H](O)[C@H](O)[C@H]2CO)cc1	2.76% [at 42.5 µM]	
CC1CCCCC1	-6%	
Oc1cc2ccccc2cc1O	-3.33%	

Compound	viability change, negative = cytotoxic	Potency
BrCCCCCBr	19.8%	
C=COCC1CCC(CO)CC1 (stereo not given)	-0.865%	
Cc1c(NC(=O)c2cccnc2)c(=O)n(-c2ccccc2)n1C	0.761% [at 42.5 µM]	
CCN(CC)CCCC(C)Nc1c2ccc(Cl)cc2nc2ccc(OC)cc12 (stereo not given)	-5.9% [at 42.5 µM]	
COc1ccc(OC)c(C(O)CNC(=O)CN)c1 (stereo not given)		inactive
Oc1ccc(CCNCCCCCCNCCc2ccccc2)cc1O	8.62% [at 42.5 µM]	
c1coc(Cn2cccc2)c1	18%	
CCCCN	5.1% [at 42.5 µM]	
CCCCCCO		inactive
Cc1ccc(N)cc1S(=O)(=O)O	-6.59%	
O=C(OOC(=O)c1ccccc1)c1ccccc1	9.91% [at 42.5 µM]	
CC(=O)OCC(=O)[C@H]1CC[C@H]2[C@@H]3CCC4=CC(=O)CC[C@]4(C)[C@H]3CC[C@]12C	4.72% [at 42.5 µM]	
Cn1nnc2c(C(N)=O)ncn2c1=O	17.5% [at 42.5 µM]	
CCCCCC1Nc2cc(C(F)(F)F)c(S(N)(=O)=O)cc2S(=O)(=O)N1 (stereo not given)	-2.19% [at 42.5 µM]	
CC(=O)OC1C2(C)CCC(C2)C1(C)C (stereo not given)	20.1%	
O[C@@H](COc1cccc2ncccc12)CN1CCN(C2c3ccccc3[C@@H]3[C@H](c4ccccc42)C3(F)F)CC1 (stereo not given in full)	-15.7% [at 42.5 µM]	
CCOC(=O)c1ccccc1C	-9.25%	
CSc1ccc(/C=C2/C(C)=C(CC(=O)O)c3cc(F)ccc32)cc1	-2.68% [at 42.5 µM]	
Oc1ccc(C(c2ccc(O)cc2)C(Cl)(Cl)Cl)cc1		inactive
O=Cc1cc2ccccc2o1	9.17%	
